The full ranking holds about 59,000 sequences; the median of the read-out is about -0.00055, and the lowest 2% start at about -2. This is one part of a sample in which the lowest values are shown more often than they occur.

The nature of the experiment: Identification of proteins required for the processing of the EWS-FLI1 nascent transcript.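 Note: robust z of luciferase light less the median z of siRNAs with the same seed.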 Conditions: TC32 Ewing sarcoma NR0B1-luc vs CMV-luc (EWS-FLI1 target promoter against control promoter), 48 h; screened at 20 nM (by protocol). The essentials: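 Three siRNAs per gene, each in a separate well at 20 nM, were transfected into TC32 cells bearing either reporter construct. Luminescence was measured two days on, and per-gene comparison relied on seed-corrected Z values.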
For UUGAACUAAACAUAUCAGC against TAB3, the seed-corrected z-score is 1.2.
Take UAUUAUCAAUGGUCCAGGG against AAGAB: the seed-corrected z-score was 0.496.
As to UCUCUGUAUCGUAUGGUGG against NTN4, the seed-corrected z-score came to -0.868.
Regarding UACGCUUGAAGUACCGAUG against SLC7A1, the seed-corrected z-score was -2.19.
As to UUUCUUCACGUGGAUAGCC against GABRG2, the seed-corrected z-score was 0.574.
To AGUAGAUACAGCUUCUUUC against CCDC50 belongs -0.915; to UUCACUGAUCUGAAAGUUG against NAA10, 0.839; to UUUGAUCUCAUCGGUGCCC against PIAS1, -0.0672.
To AAGGUUGCUCGUUCUAUGG against CASP5 belongs -2.33.
On to UGAGAAUUAUGAUCACUGC against SLC7A1, for which the seed-corrected z-score is -0.0797.
The sequence UGAGCAUCCAUGCUGGGUA against ZNF688 gave a seed-corrected z-score of 0.0175.
Regarding UGCAUAGACAAGGCAGUCG against ZNRF2, the seed-corrected z-score was -2.35.
With UCCAGAAGCUGGAUGGUCC against GALE the figure was -0.197.
UCAAGUACAUUGCAGUUUG against PDK1: the seed-corrected z-score is -0.235.
With UUUGUUGGAACCCAAGAGC against BLID the figure was -2.2; with UUUUGAUUGAGAGGAUCGU against MBD2, 0.911; with AAACCUAUUCCUUCCAUUU against ARL6IP5, 0.0394.
As to UUCCAUAUAGCAGUGCACU against NDUFAF1, the seed-corrected z-score is 1.09.
For the sequence AUCCCUUCAAUGGCCAUCC against ECHDC2, the seed-corrected z-score was -0.995.
Turning to AGAAAAUCUAUCUUCCUCU against PFDN5, the seed-corrected z-score was determined as -0.0703.
Take AAGGUGUCGAUGUCCAUGG against MSLNL: the seed-corrected z-score was -2.6.
With UUUUCUUGCGUAUGAAUUC against ZNF302 the figure was 0.913; with AAGCGGAAAAUCUUGAUGC against SLC26A2, 0.168.
With UUCGGGUUGUUCUUUUUCC against TCHP, the seed-corrected z-score was determined as 0.00716.
As to UUCAUUAAGAAGCACCUGG against NDFIP2, the seed-corrected z-score was 0.91.
To UUGCUUAUGAGCUUGAUGG against MAST1 belongs -2.39.
UAGGAAACCAAGCACAUCU against SH3BGRL displayed a seed-corrected z-score of 1.88.
To UAUUGUGCAAUUUGGUGGG against KLF13 belongs 0.422.
UAACUGUUCACCGCGUCCA against LINC01530 showed a seed-corrected z-score of -0.696.
With AUAGUAAUGCCGGAACAGC against GPR108, the seed-corrected z-score is -2.74.
As for UAUUGGAUCCGGUGCAACC against SYPL2, the seed-corrected z-score was -0.246.
Take UAGGGCGCAAGGGUAUGUG against SPDYE3: the seed-corrected z-score is -0.136.
UCUAGAUCAUGAAUGCUCC against ZNF25 showed a seed-corrected z-score of 1.08.
Turning to AUGUUUUUCAAGUAGCUUC against CDRT4, the seed-corrected z-score is -1.38.
Take AAUCUUCCCAUUCUCGUCC against NAA10: the seed-corrected z-score amounted to 0.136.
With UGAGUACCGUGAUAAAUGC against TAS1R2 the figure was 0.56.
With UGAGUUUCCAGGCUAUCAC against CCDC122 the figure was -2.99; with UUAUAUAUCUCCUGGAGCG against AGPAT3, -0.537.
In the case of UGCAAUAGCAGAGUAUUCC against UBE2Q1, the seed-corrected z-score is 0.662.
ACAGCUACCACAAAUGCAG against NDUFB3 yielded a seed-corrected z-score of 1.34.
Turning to UCCGUUCACAUUCAGGAUC against SLC6A16, the seed-corrected z-score was -0.88.
To UUUGCAUCGUGGUAUUUCC against CTCFL belongs 0.259; to UUCCGUAAUGUUGCGCAUG against CORO6, 0.106; to UUGGUUUAAAGUUAAGUUG against C5orf63, -2.45.
For the sequence AAUCUCACAGGUGAAGUGG against OR2S2, the seed-corrected z-score was -0.14.
To UGUACAAUGAGGAAGCUUC against LOC728903 belongs -0.125; to UUGCGUUCCACAUGUUGAC against PRDM7, -9.3; to UGGAUAAUCAGGAUGGUCC against AKR1C4, -0.343.
With AUUCUUACCACAACUAUCC against SRP14, the seed-corrected z-score came out at -0.807.
To UUCUCCAUCAUGCGAAUGG against FEN1 belongs 0.188; to ACAUAUACUGGUAACACUG against SH3GLB1, -0.404.
With UUUCCGGAUCAGACCGUGC against RPS29 the figure was 1.1; with UUAUCGAUGUCUUCGUGCC against GCK, -0.301; with UUUGGGAUUUCCAUUGUCU against LRP2BP, 0.259.
AAAUGGUCCAGAAUCCAGC against FOXN2 gave a seed-corrected z-score of 0.634.
Take UCUGAGUCCUCUGUAACCU against MZF1: the seed-corrected z-score was -2.17.
For UUUCGAACACGAAACAUUC against LOC340089, the seed-corrected z-score turned out to be -0.0497.
To UACAGGUAGACCUCGUGGG against UPK3A belongs 0.24; to UACUGGUCUAGGAGGUAUG against ERRFI1, -0.314; to UUAGAAUCGACCGGCAUUC against KIT, 0.106.
With UAACGAUACAUUUGCUUGG against SGIP1 the figure was 0.118; with UUAGAUUUCUCCCUCGGUG against ZNF136, -0.576; with UCCCAAUUCAGAUCUAUGG against FBXO42, 0.112.
Turning to ACUCUUUUUAAGGUGCUUC against DTX1, the seed-corrected z-score was -3.91.
With AUAUUUAUUGGGCAGUGGA against PYDC1 the figure was -0.518.
To AUCUUGAUAGGGACCUUGG against PRAP1 belongs 0.654; to UCUGGAGUGUUUGGGCUGC against CICP18, -3.73; to UUAACUGCAGGCUUAUACU against AKR1B1, -1.42.
To UCUACCAACAGCAAGAUAC against PLEKHG4B belongs -0.565; to AUUGUGAUGAACCUCGUCC against ARHGAP40, -0.617.
For UGGUUAUUAAUGGUGCACC against ELF2, the seed-corrected z-score is -2.8.
With UCAUAGUGCAGGUAGAGCC against TRIM50, the seed-corrected z-score is -0.491.
UCCUGUUCCUUGAUAUUGU against GZMH: the seed-corrected z-score is -0.564.
To UGACCGAUGACAGGUAUCU against MRGPRX3 belongs -0.02; to UUCUCAAACACCUUCUUCC against QTRT1, -0.0367; to UGUUGUAGAUCCAUAGUUC against KLHDC2, -4.33.
With UGAUGUCCAACACCAGUCC against ADCY3 the figure was 1.37; with UAACUCAUCAACUUUAUCG against CHMP4B, -0.576.
As for UUCCUCAUGAUUGUCCUCA against GABARAPL1, the seed-corrected z-score is -0.0836.
With AAUCUCACAACAGUUAUGG against MTMR8 the figure was 0.0648; with UCUGGUUCCUCUUUAAGUG against RPL27A, -3.53.
AAACUGACAAGUAGACUGG against ANKRD27: the seed-corrected z-score was determined as -0.601.
AUCGGGAAGAGAGUGUAUC against PTAFR: the seed-corrected z-score came out at 0.45.
To UCAUGAACCCGAGCUCGAG against CD37 belongs -0.195.
For AUAGUUAAUUGAAUUUCGG against BMPR2, the seed-corrected z-score stood at -0.638.

The values are drawn from PubChem BioAssay AID1159506 (National Center for Advancing Translational Sciences (NCATS), 2015).
